Experimental data reported in PubChem BioAssay (Tox21).
A number with no mark means an inactive call. Inconclusive results are not listed. A call without a number means that no potency is given here. Active and inactive are the calls of the source. Unless noted, the call rests on the fitted dose curve.

What was measured:
[1] = Nuclear factor erythroid 2-related factor 2/antioxidant responsive element (Nrf2/ARE) small molecule agonists: qHTS cell viability counter screen in human keratinocytes (AID 1919968; active means well fitted curve in the direction sought with a large enough effect in the repeat runs; an effect the other way counts as inactive or inconclusive; further: nearly all actives have a fitted effect of over 55% in size)
How it was run: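 Stably transfected HaCaT (KeratinoSens), 1,500/well. Test agents in DMSO were applied for 23 h, 37 C/5% CO2. CellTiter-Fluor was incubated 1 h before the fluorescence read.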

[2] = Nuclear factor erythroid 2-related factor 2/antioxidant responsive element (Nrf2/ARE) small molecule agonists: luciferase reporter gene qHTS assay in human keratinocytes (AID 1919969); further: nearly all actives have a fitted effect of over 35% in size; further: potency means the concentration at half of the fitted maximal effect
[3] = target: Gonadotropin-releasing hormone receptor (Homo sapiens) (UniProt P30968); assay: Human gonadotropin-releasing hormone receptor (GnRHR) small molecule agonists, calcium flux assay in GnRHR-HEK293 cells (AID 1920063); further: nearly all actives have a fitted effect of over 35% in size
Chain of Gonadotropin-releasing hormone receptor (Homo sapiens) (P30968 whole entry, looked up): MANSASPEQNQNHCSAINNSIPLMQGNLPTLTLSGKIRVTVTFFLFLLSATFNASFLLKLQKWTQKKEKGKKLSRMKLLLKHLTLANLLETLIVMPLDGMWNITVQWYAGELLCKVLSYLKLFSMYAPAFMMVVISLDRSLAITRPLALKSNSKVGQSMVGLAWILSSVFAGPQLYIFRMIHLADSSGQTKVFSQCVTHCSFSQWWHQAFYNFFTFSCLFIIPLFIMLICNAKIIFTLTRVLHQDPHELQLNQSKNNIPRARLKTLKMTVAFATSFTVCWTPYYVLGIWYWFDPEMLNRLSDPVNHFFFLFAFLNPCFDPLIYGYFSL
How it was run: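 Stable human GnRHR HEK293 line. 18 h plating, then calcium dye for 1 h at 37 C. Agonist-mode compound addition from DMSO stocks; fluorescence monitored 3 min.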

[4] = target: KiSS-1 receptor (Homo sapiens) (UniProt Q969F8); assay: Human kisspeptin (KISS1R) small molecule agonists, calcium flux assay in KISS1R-HEK293 cells (AID 1920064; active means well fitted curve in the direction sought with a large enough effect in the repeat runs; an effect the other way counts as inactive or inconclusive)
Chain of KiSS-1 receptor (Homo sapiens) (Q969F8 whole entry, looked up): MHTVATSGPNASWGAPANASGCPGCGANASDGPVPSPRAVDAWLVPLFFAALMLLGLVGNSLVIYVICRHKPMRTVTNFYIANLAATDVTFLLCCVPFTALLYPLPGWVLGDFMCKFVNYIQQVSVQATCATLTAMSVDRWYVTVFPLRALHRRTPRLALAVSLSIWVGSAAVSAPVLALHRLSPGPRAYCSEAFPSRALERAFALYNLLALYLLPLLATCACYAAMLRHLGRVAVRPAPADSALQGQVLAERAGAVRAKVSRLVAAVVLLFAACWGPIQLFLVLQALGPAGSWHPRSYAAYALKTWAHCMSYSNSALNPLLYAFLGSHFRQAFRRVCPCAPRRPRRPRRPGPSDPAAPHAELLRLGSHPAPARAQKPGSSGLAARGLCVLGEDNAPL
How it was run: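 After overnight (18 h) culture at 37 C/5% CO2, human KISS1R-HEK293 cells received calcium dye for 1 h, then test compound; emission at 540 nm (excitation 480 nm) was tracked for 3 min.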

[5] = G protein-coupled receptor (GPCR) small molecule agonists, calcium flux assay: HEK293 wild type cell line counter screen (AID 1920065)
How it was run: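 Following 18 h incubation at 37 C/5% CO2, plates got calcium dye for 1 h; compounds, ATP or DMSO were then pinned in and fluorescence followed kinetically (480/540 nm).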

[6] = p53 small molecule agonists, cell-based qHTS assay with human liver microsomes: qHTS cell viability counter screen (AID 1963579); further: nearly all actives have a fitted effect of over 45% in size
How it was run: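 p53RE-bla cells, 4,000/well, dosed 5 hours after plating, with human liver microsomes (0.5 mg/mL final) plus NADPH (0.5 mg/mL final), 16 hours at 37 C. Viability read as CellTiter-Glo luminescence after 30 min at room temperature.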

[7] = p53 small molecule agonists, cell-based qHTS assay with rat liver microsomes: qHTS cell viability counter screen (AID 1963580); further: nearly all actives have a fitted effect of over 45% in size
How it was run: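 Luminescent ATP readout (CellTiter-Glo, 30 min at room temperature) reports viability of p53RE-bla HCT-116 cells after 16 h at 37 C with test compounds under metabolic activation by rat liver microsomes and NADPH at 0.5 mg/mL final each.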

[8] = p53 small molecule agonists, cell-based qHTS assay: qHTS cell viability counter screen (AID 1963581); further: nearly all actives have a fitted effect of over 45% in size
How it was run: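 qHTS counter screen: 16 h compound exposure at 37 C of p53RE-bla HCT-116 cells (4,000 per well, seeded 5 h prior), cell viability by ATP luminescence.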

[9] = p53 small molecule agonists, cell-based qHTS assay (AID 1963582; active means well fitted activation curve with a large enough effect in the signal ratio in the repeat runs, not every such curve was filed as active; the % refers to the signal ratio)
How it was run: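 Measured: fluorescence from cleaved LiveBLAzer substrate. System: p53RE-bla cells, 16 h compound treatment at 37 C, 2 h substrate step at room temperature.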

[10] = target: 5-hydroxytryptamine receptor 2A (Homo sapiens) (UniProt P28223); assay: 5-hydroxytryptamine receptor 2A (HTR2A) small molecule antagonists, cell-based qHTS assay (AID 1963586); further: nearly all actives have a fitted effect of over 45% in size
Chain of 5-hydroxytryptamine receptor 2A (Homo sapiens) (P28223 whole entry, looked up): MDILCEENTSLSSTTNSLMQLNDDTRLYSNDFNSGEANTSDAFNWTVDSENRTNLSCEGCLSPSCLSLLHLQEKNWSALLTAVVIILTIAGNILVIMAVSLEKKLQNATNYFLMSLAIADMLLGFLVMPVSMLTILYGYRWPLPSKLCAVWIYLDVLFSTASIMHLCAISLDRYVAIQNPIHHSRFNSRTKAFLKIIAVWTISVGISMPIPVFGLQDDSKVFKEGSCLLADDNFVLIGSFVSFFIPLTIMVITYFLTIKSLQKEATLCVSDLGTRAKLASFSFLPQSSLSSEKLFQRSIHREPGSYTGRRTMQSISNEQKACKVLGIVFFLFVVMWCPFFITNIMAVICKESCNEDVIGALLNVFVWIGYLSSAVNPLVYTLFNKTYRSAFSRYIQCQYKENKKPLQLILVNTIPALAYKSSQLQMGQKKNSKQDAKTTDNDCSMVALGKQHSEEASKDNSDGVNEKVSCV
How it was run: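 CHO cells stably expressing human HTR2A were plated for 18 h at 37 C, then loaded with calcium dye for 1 h. Compounds were preincubated 5 min at room temperature before DOI (4 nM solution) was added. Kinetic fluorescence was read for 3 min.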

[11] = target: 5-hydroxytryptamine receptor 2A (Homo sapiens) (UniProt P28223); assay: 5-hydroxytryptamine receptor 2A (HTR2A) small molecule agonists, cell-based qHTS assay (AID 1963587); further: nearly all actives have a fitted effect of over 30% in size
How it was run: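 HTR2A-CHO cells, plated 18 h at 37 C/5% CO2, dye-loaded 1 h at 37 C; compounds in DMSO added by pin tool (agonist mode). Intracellular calcium flux read as kinetic fluorescence on FDSS over 2 min at 1 s intervals.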

[12] = target: Muscarinic acetylcholine receptor M1 (Homo sapiens) (UniProt P11229); assay: Cholinergic receptor muscarinic 1 (CHRM1) small molecule antagonists, cell-based qHTS assay (AID 1963588); further: nearly all actives have a fitted effect of over 40% in size
Chain of Muscarinic acetylcholine receptor M1 (Homo sapiens) (P11229 whole entry, looked up): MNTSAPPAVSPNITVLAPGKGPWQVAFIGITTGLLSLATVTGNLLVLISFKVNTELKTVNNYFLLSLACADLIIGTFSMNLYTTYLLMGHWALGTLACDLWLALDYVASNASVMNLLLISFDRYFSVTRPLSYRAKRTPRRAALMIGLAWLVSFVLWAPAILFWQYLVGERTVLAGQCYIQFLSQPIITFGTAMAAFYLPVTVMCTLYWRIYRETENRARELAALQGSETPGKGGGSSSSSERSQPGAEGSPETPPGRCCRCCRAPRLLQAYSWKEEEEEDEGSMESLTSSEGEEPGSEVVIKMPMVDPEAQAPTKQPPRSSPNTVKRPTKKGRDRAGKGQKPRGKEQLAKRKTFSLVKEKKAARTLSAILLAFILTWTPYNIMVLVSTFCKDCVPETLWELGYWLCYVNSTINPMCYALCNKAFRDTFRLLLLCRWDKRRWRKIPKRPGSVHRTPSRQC
How it was run: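 Compounds were tested at 15 concentrations in three independent runs. Dye-loaded CHRM1-CHO cells were exposed 5 min at room temperature before stimulation by acetylcholine added at 50nM. Intracellular calcium was read kinetically on FDSS for 3 min.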

[13] = target: Muscarinic acetylcholine receptor M1 (Homo sapiens) (UniProt P11229); assay: Cholinergic receptor muscarinic 1 (CHRM1) small molecule agonists, cell-based qHTS assay (AID 1963589); further: nearly all actives have a fitted effect of over 35% in size
How it was run: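 Kinetic fluorescence (1 s intervals) of calcium-sensitive dye in human M1 CHO cells after compound addition; cells pre-incubated 18 h at 37 C/5% CO2 and dye-loaded 1 h.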

[14] = cAMP Responsive Elements (CRE) small molecule agonists, cell-based qHTS assay (AID 1963590)
How it was run: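 Test agents in DMSO were incubated 3 h at 37 C/5% CO2 with CRE-bla HEK 293T cells seeded 18 h earlier; LiveBLAzer B/G FRET substrate was added and read after 2 h at room temperature.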

[15] = cAMP Responsive Elements (CRE) small molecule antagonists, cell-based qHTS assay (AID 1963591; active means well fitted inhibition curve with a large enough effect in the signal ratio in the repeat runs, not every such curve was filed as active; the % refers to the signal ratio)
How it was run: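 Reporter line CRE-bla HEK 293T in dialyzed-FBS DMEM; cells preincubated 18 h, treated 3 h with compound plus NKH477 (0.25 uM final); LiveBLAzer FRET, 2 h RT.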

[16] = target: Beta-2 adrenergic receptor (Homo sapiens) (UniProt P07550); assay: Adrenergic beta2 receptor (ADRB2) small molecule antagonists, cell-based qHTS assay (AID 1963592); further: series mostly up to about 92 µM; nearly all actives have a fitted effect of over 50% in size
Chain of Beta-2 adrenergic receptor (Homo sapiens) (P07550 whole entry, looked up): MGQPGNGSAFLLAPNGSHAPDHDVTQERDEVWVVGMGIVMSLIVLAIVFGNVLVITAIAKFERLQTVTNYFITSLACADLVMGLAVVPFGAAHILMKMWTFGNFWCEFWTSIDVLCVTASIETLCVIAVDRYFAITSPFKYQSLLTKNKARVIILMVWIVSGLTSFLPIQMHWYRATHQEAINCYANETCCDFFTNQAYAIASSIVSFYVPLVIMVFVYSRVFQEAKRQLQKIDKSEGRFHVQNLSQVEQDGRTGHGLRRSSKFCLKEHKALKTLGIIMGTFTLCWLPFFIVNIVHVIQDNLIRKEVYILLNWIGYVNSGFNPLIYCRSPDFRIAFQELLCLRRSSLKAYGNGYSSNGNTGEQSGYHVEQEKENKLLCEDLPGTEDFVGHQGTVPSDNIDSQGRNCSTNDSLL
How it was run: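 Assay format: CHO-ADRB2 cells, 18-20hr seeding at 37C/5% CO2, then compound plus 1nM isoproterenol agonist mix for 0.5hr RT. Homogeneous time-resolved fluorescence cAMP detection after 1hr, expressed as 665/615 nm ratio.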

[17] = target: D(2) dopamine receptor (Homo sapiens) (UniProt P14416); assay: Dopamine D2 receptor (DRD2) small molecule agonists, cell-based qHTS assay (AID 1963594); further: nearly all actives have a fitted effect of over 35% in size
Chain of D(2) dopamine receptor (Homo sapiens) (P14416 whole entry, looked up): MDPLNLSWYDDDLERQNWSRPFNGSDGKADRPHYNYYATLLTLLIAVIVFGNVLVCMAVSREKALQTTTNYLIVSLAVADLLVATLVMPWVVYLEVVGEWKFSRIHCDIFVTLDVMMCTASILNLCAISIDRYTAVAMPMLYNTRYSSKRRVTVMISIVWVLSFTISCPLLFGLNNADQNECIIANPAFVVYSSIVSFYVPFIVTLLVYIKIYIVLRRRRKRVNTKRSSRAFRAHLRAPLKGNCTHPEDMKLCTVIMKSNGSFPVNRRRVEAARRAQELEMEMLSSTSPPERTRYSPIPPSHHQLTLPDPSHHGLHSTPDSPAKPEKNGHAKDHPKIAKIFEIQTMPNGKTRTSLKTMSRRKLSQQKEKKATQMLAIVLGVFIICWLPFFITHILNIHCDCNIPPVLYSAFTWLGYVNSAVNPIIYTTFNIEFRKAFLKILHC
How it was run: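 HEK293 cells stably expressing DRD2 were cultured 24 h at 37 C, then given Ro20-1724 (0.1 mM final) and compounds for 10 min at room temperature. NKH477 (200nM) was then added for 30 min. cAMP was read by HTRF.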

[18] = target: D(2) dopamine receptor (Homo sapiens) (UniProt P14416); assay: Dopamine D2 receptor (DRD2) small molecule antagonists, cell-based qHTS assay (AID 1963595; active means well fitted inhibition curve with a large enough effect in the signal ratio in the repeat runs, with a control signal flat; the % refers to the signal ratio)
How it was run: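 In this cell-based antagonist screen, compounds act for 10 min at room temperature before a 30 min challenge with 12 nM quinpirole and 200 nM NKH477. cAMP is quantified by HTRF competition in DRD2-HEK293 cells containing 0.1 mM Ro20-1724.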

[19] = p53 small molecule agonists, cell-based qHTS assay with rat liver microsomes (AID 1963578)
How it was run: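 p53RE-bla cells, 4,000/well, pre-incubated 5 h, then given compounds plus rat liver microsomes (0.5 mg/mL final) and NADPH (0.5 mg/mL final). Incubation 16 h at 37 C; beta-lactamase reporter read by LiveBLAzer fluorescence after 2 h at room temperature.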

[20] = target: Beta-2 adrenergic receptor (Homo sapiens) (UniProt P07550); assay: Adrenergic beta2 receptor (ADRB2) small molecule agonists, cell-based qHTS assay (AID 1963593);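 further: CHO cells stably overexpressing human ADRB2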
How it was run: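 CHO cells stably over-expressing ADRB2 were plated overnight at 37C, then dosed with compounds plus a stimulation mix containing 100uM IBMX and 25uM Ro-20-1724 for 0.5hr at room temperature. cAMP was measured by HTRF competition, 1hr.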

Structure (SMILES) | Potency [1] | Potency [2] | Potency [3] | Potency [4] | Potency [5] | Potency [6] | Potency [7] | Potency [8] | Potency [9] | Potency [10] | Potency [11] | Potency [12] | Potency [13] | Potency [14] | Potency [15] | Potency [16] | Potency [17] | Potency [18] | Potency [19] | Potency [20]
COc1nccnc1CC(C)C | inactive | inactive | inactive | inactive | inactive | inactive | inactive | inactive | inactive | inactive | inactive | inactive | inactive | inactive | inactive | inactive | inactive | inactive | – | –
CC(=O)Oc1ccc(C2(c3ccc(OC(C)=O)cc3)Oc3ccccc3NC2=O)cc1 | inactive | inactive | inactive | inactive | inactive | – | – | – | – | inactive | inactive | – | inactive | inactive | – | inactive | inactive | – | – | –
CCCOc1ccc2c(c1)CC[C@@H]1[C@@H]2CC[C@]2(C)C(OC)CC[C@@H]12 (stereo partly drawn) | inactive | inactive | inactive | inactive | inactive | inactive | inactive | inactive | inactive | inactive | inactive | inactive | inactive | inactive | inactive | inactive | inactive | – | inactive | inactive
O=C(/C=C/c1ccc(O)c(O)c1)O[C@@H]1C[C@@](OC(=O)/C=C/c2ccc(O)c(O)c2)(C(=O)O)C[C@@H](O)[C@@H]1O | inactive | inactive | inactive | inactive | inactive | inactive | inactive | inactive | inactive | inactive | inactive | inactive | inactive | inactive | inactive | inactive | inactive | inactive | – | inactive
CC[C@]1(O)C[C@H]2CN(CCc3c([nH]c4ccccc34)[C@@](C(=O)OC)(c3cc4c(cc3OC)N(C=O)[C@H]3[C@@](O)(C(=O)OC)[C@H](OC(C)=O)[C@]5(CC)C=CCN6CC[C@]43[C@@H]65)C2)C1 | inactive | 596 nM (active) | inactive | inactive | inactive | – | – | – | – | – | – | – | – | – | – | inactive | – | inactive | inactive | inactive
Nc1ccc(F)cc1F | inactive | inactive | inactive | inactive | inactive | inactive | – | inactive | inactive | inactive | – | inactive | inactive | inactive | inactive | inactive | inactive | inactive | – | inactive
C=CCOCC(O)CCl (stereo not drawn) | inactive | inactive | inactive | inactive | inactive | inactive | inactive | inactive | inactive | inactive | inactive | inactive | inactive | inactive | inactive | inactive | inactive | inactive | inactive | –
CCOCN(C(=O)CS(=O)(=O)O)c1c(C)cccc1CC | inactive | inactive | inactive | inactive | inactive | inactive | inactive | inactive | inactive | – | – | – | inactive | inactive | inactive | inactive | inactive | inactive | – | inactive
